Calls of active or inactive are those of the source.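 The calls were made as follows, unless noted: active = inhibition above 20% together with a positive visual image hit; inconclusive = visual image hit but inhibition not above 20%; inactive = no visual image hit.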

Experiment [1] in a line: inhibitors of TNFa-induced NFkB p65 translocation, primary screen, imaging, HUVEC, MLSMR starter and 10KST1 sets (AID 438).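 Also: compound added about 3h40 before a 20 min TNFalpha stimulation.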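 As to inhibition: signal is the nuclear over cytoplasmic p65 intensity ratio per well.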 The following applies: HUVEC TNFa-induced p65 nuclear translocation; cell count: measured here: nuclei count (cytotoxicity indicator), at 2.08 µM; inhibition: at 2 µM, stronger effect = higher value, 0% TNFa-plus-vehicle, 100% no-TNFa wells.
A short description of experiment [2]: reduction of polyQ htt aggregates in cells – imaging, exon1htt(103Q)mCFP cells, high-content imaging, primary screen (AID 483;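 active = visual image review flags a hit and inhibition of aggregation exceeds 20%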;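 also: compound exposure lasted 3 days before fixation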;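 as to nuclei count: percent of the per-plate median nuclei count of sample wells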). The following applies: exon1htt(103Q)mCFP cell line, aggregate imaging, at 2 µM; inhibition of aggregation: stronger effect = higher value; nuclei count: measured here: cell count, toxicity.
Experiment [3] is described as follows: endothelial E-selectin expression blockers – imaging, HUVEC, immunofluorescence, MLSMR starter and 10KST1 sets, primary screen (AID 487;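 active = visually confirmed hit in the image check and inhibition above 20%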;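 as to inhibition: signal is fraction of cell area covered by stained E-selectin grains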;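 as to nuclei count: 100% = median nuclei count of all wells on the same plate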). The note with it: HUVEC TNFalpha-induced E-selectin immunofluorescence imaging, at 2 µM; inhibition: stronger effect = higher value; nuclei count: measured here: cell number, toxicity.
Experiment [4] has as its target Voltage-gated potassium channel subunit beta-2 (Rattus norvegicus) (UniProt P62483). The experiment can be described thus: inhibitors of rat Kvbeta2 reductase activity – biochemical, NADPH fluorescence, primary screen (AID 622;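 active = fluorescence slope higher than the sample average by over 3 SD, cut at about -0.22 in these data, passing the limit was not always enough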;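 also: slope of raw intensity against log time taken from 70 to 1610 s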). The following applies: recombinant KvBeta, 4-cyanobenzaldehyde reduction, at 10 µM, stronger effect = higher value.
For experiment [5] the target is unchanged. The experiment can be described thus: enhancers of rat Kvbeta2 NADPH turnover – biochemical, NADPH fluorescence, primary screen (AID 623;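 active = NADPH fluorescence slope more negative than the mean of all samples by about 3 SD, 99.7% confidence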;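 also: fluorescence intensity change per second fitted from 20 to 320 s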). The following applies: Recombinant KvBeta, NADPH fluorescence decrease slope, 10 min; at 10 µM; stronger effect = lower value.
Experiment [6] has as its target Alpha-2C adrenergic receptor (Homo sapiens) (UniProt P18825). Kind of experiment: compounds altering alpha2C-coupled GIRK flux – cell-based, HEK293 alpha2C/GIRK1/2, thallium flux, primary screen (AID 624;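 active = fluorescence slope after compound addition differing from the mean of all screened samples at 99.7% confidence, in either direction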;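 also: slope of fluorescence ratio to pre-addition baseline per second over 15 to 24 s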). The following applies: thallium flux BTC fluorescence, at 10 µM, actives lie on both sides.
The nature of experiment [7]: blockers of RIG-like receptor reporter activation – cell-based, Sendai virus stimulus, luciferase, 10K MLSCN set, TLR/RLR signaling modifier project, primary screen (AID 602276;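 active = inhibition at or above 50% at 10 µM; inactive = inhibition below 50%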;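 also: firefly luciferase from ISG56 promoter only with Renilla not read in this screen; 0% = Sendai virus plus DMSO and 100% = medium plus DMSO without virus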). The note with it: HEK293 RL24 IRF3 luciferase reporter, at 10 µM, stronger effect = higher value.
Experiment [8] in a line: TLR3 IRF3 reporter activation blockers – cell-based, poly I:C stimulus, luciferase, 10K MLSCN set, primary screen (AID 602277;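 active = inhibition of the reporter signal at or above 50%; inactive = inhibition below 50%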). The following applies: HEK293-TLR3 RL24 IRF3 luciferase reporter, at 10 µM, stronger effect = higher value.

Alpha-2C adrenergic receptor (Homo sapiens), sequence (P18825 whole entry, looked up): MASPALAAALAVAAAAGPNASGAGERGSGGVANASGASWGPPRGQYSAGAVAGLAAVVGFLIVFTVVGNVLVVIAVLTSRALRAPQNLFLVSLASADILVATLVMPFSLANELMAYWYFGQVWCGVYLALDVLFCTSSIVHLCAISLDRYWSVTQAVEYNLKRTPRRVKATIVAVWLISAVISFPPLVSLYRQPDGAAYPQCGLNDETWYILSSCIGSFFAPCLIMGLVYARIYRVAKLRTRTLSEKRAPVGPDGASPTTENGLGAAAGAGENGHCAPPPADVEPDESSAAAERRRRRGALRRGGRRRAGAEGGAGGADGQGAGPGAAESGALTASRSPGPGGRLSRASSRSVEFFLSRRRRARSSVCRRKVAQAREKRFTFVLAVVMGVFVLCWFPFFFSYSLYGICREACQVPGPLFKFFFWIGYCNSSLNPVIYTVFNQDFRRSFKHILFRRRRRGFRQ
Voltage-gated potassium channel subunit beta-2 (Rattus norvegicus), sequence (P62483 whole entry, looked up): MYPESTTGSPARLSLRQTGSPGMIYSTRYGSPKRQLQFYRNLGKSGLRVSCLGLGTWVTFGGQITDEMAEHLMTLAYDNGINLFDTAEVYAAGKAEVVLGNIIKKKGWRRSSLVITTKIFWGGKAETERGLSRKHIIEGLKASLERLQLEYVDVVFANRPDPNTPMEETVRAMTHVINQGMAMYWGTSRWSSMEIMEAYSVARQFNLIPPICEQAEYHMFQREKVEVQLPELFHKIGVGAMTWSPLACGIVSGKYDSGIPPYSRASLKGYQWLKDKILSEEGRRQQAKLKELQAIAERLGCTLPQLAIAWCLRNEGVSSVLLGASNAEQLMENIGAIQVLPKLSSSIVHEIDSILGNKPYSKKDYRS

On to `CCc1cccc2c(=O)c(C(=O)N3CCCCCC3)c[nH]c12`, for which the cell count in experiment [1] is 538. Further, the inhibition was -26.5% (inactive) in experiment [1], -31% (inactive) in experiment [3], 4.31% (inactive) in experiment [7] and -4.51% (inactive) in experiment [8]. Further, the inhibition of aggregation in experiment [2] was 7.9% (inactive). Besides, the nuclei count in experiment [2] turned out to be 87.7%; in experiment [3] it was 94.3%. For the same compound, the fluorescence slope in experiment [4] is -0.513 (inactive). Besides, the NADPH fluorescence slope in experiment [5] was -5.1e-05 (inactive). Further, the slope in experiment [6] is 0.0048 (inactive).
Turning to `O=C(Nc1cnn(Cc2ccc(F)cc2)c1)c1cnccn1`, in experiment [1], the cell count was 582. In addition, the inhibition in experiment [1] is -17% (inactive); in experiment [3] it was -94.9% (inactive); in experiment [7] it was 4.25% (inactive); in experiment [8] it was 8.05% (inactive). In addition, the inhibition of aggregation in experiment [2] is -7.5% (inactive). For the same compound, the nuclei count in experiment [2] amounted to 109%; in experiment [3], 120%. The fluorescence slope in experiment [4] is -0.504 (inactive). Also, in experiment [5], the NADPH fluorescence slope is -4.3e-05 (inactive). Also, the slope in experiment [6] is 0.00522 (inactive).
`O=C1C2CC=CCC2C(=O)N1c1ccc(Cc2ccncc2)cc1` (configuration not stated): the cell count in experiment [1] was 591. The inhibition in experiment [1] is -2.9% (inactive); in experiment [3] it was 29.1% (inactive); in experiment [7], -2.68% (inactive); in experiment [8], -12.7% (inactive). In addition, the inhibition of aggregation in experiment [2] was -8.1% (inactive). Also, the nuclei count in experiment [2] was found to be 107%; in experiment [3], 95.7%. In addition, in experiment [4], the fluorescence slope is -0.43 (inactive). Besides, the NADPH fluorescence slope in experiment [5] is 5.4e-05 (inactive). For the same compound, the slope in experiment [6] was 0.00567 (inactive).
For the compound `O=C(c1ccc(CSCc2ccccc2F)o1)N1CCN(c2ccc(N3CCOCC3)nn2)CC1`, the cell count in experiment [1] is 504. In addition, the inhibition was -13.1% (inactive) in experiment [1], -7.9% (inactive) in experiment [3], 4.73% (inactive) in experiment [7] and 15.4% (inactive) in experiment [8]. In addition, the inhibition of aggregation in experiment [2] is 40.2% (inactive). The figures for the nuclei count in experiment [2] and in experiment [3] were 79.3% and 101%, respectively. In addition, the fluorescence slope in experiment [4] was -0.435 (inactive). Moreover, the NADPH fluorescence slope in experiment [5] is -1.8e-06 (inactive). Besides, the slope in experiment [6] is 0.00478 (inactive).
`CCOC(=O)c1c(C)oc2c1c(C(c1ccncc1)N1CCOCC1)c(O)c1ccccc12` (configuration not stated): the cell count in experiment [1] is 827. The inhibition in experiment [1] is -7.9% (inactive); in experiment [3], -21.1% (inactive); in experiment [7], -6.32% (inactive); in experiment [8], -31.2% (inactive). The inhibition of aggregation in experiment [2] was -6.4% (inactive). The nuclei count came to 101% in experiment [2] and 107% in experiment [3]. For the same compound, in experiment [4], the fluorescence slope was -0.594 (inactive). Moreover, the NADPH fluorescence slope in experiment [5] was 2.5e-05 (inactive). For the same compound, in experiment [6], the slope was 0.00459 (inactive).
Take `CCN(CC)S(=O)(=O)c1ccc(NC2CCCc3ccccc32)nc1` (configuration not stated): the cell count in experiment [1] was 451. Further, the inhibition in experiment [1] was 7.1% (inactive); in experiment [7] it was 11.9% (inactive); in experiment [8] it was 17.1% (inactive). Moreover, in experiment [2], the inhibition of aggregation is 15.4% (inactive). The values for the nuclei count in experiment [2] and in experiment [3] were 103% and 163%, respectively. For the same compound, in experiment [4], the fluorescence slope is -0.594 (inactive). In addition, the NADPH fluorescence slope in experiment [5] is -3e-05 (inactive). The slope in experiment [6] is 0.00558 (inactive).
As for `CNC(=O)CN(c1ccc(C(C)C)cc1)S(C)(=O)=O`, the cell count in experiment [1] was 372. Further, the inhibition in experiment [1] was -0.8% (inactive); in experiment [3], 24.1% (inactive); in experiment [7], 11% (inactive); in experiment [8], 35.7% (inactive). In experiment [2], the inhibition of aggregation is -4.8% (inactive). Also, the nuclei count in experiment [2] and in experiment [3] was 114% in each case. For the same compound, the fluorescence slope in experiment [4] was -0.397 (inactive). In experiment [5], the NADPH fluorescence slope was 1.3e-05 (inactive). In addition, the slope in experiment [6] was 0.00372 (inactive).
Take `CCOC(=O)c1[nH]c(C)c(C(=O)N2CCN(C(=O)c3ccco3)CC2)c1C`: the cell count in experiment [1] came to 780. For the same compound, the inhibition in experiment [1] was -13.4% (inactive); in experiment [3], -102% (inactive); in experiment [7] it was 16.8% (inactive); in experiment [8], 18.7% (inactive). Further, the inhibition of aggregation in experiment [2] is 2.2% (inactive). The nuclei count in experiment [2] is 110%; in experiment [3] it was 101%. In experiment [4], the fluorescence slope was -0.5 (inactive). The NADPH fluorescence slope in experiment [5] was 1.2e-05 (inactive). Moreover, in experiment [6], the slope is 0.00532 (inactive).
On to `N#Cc1ccccc1NC(=O)CSc1nnc(-c2ccccc2)n1-c1ccccc1`, for which, in experiment [1], the cell count stood at 556. The inhibition in experiment [1] is -25.3% (inactive); in experiment [3], -1.6% (inactive); in experiment [7], 1.9% (inactive); in experiment [8] it was 24.8% (inactive). In experiment [2], the inhibition of aggregation was -20.9% (inactive). Besides, the nuclei count in experiment [2] turned out to be 99.9%; in experiment [3], 83.7%. Moreover, in experiment [4], the fluorescence slope is -0.603 (inactive). Also, the NADPH fluorescence slope in experiment [5] is -1.9e-05 (inactive). The slope in experiment [6] was 0.00673 (inactive).
In the case of `CCOC(=O)c1cnn(-c2cc(C)c3cc(C)cc(C)c3n2)c1N`, in experiment [1], the cell count is 494. For the same compound, the figures for the inhibition in experiment [1], in experiment [7] and in experiment [8] were 9% (inactive), -17.1% (inactive) and -21.2% (inactive), respectively. For the same compound, in experiment [2], the inhibition of aggregation is -9.8% (inactive). Also, the figures for the nuclei count in experiment [2] and in experiment [3] were 110% and 152%, respectively. In addition, in experiment [4], the fluorescence slope was -0.545 (inactive). Besides, the NADPH fluorescence slope in experiment [5] is 2e-05 (inactive). Moreover, the slope in experiment [6] is 0.00906 (inactive).
Take `O=C(c1ccco1)N1CCN(CCCCN2C(=O)c3ccccc3C2=O)CC1`: the cell count in experiment [1] turned out to be 265. In addition, the inhibition in experiment [1] was 26.7% (inactive); in experiment [3], 5.7% (inactive); in experiment [7] it was 15.1% (inactive); in experiment [8], 36.3% (inactive). Also, the inhibition of aggregation in experiment [2] is 16% (inactive). Moreover, the nuclei count in experiment [2] was 89.1%; in experiment [3], 95.4%. Moreover, the fluorescence slope in experiment [4] is -0.593 (inactive). Further, the NADPH fluorescence slope in experiment [5] was 4.7e-06 (inactive). The slope in experiment [6] was 0.00572 (inactive).
Turning to `CC(=O)c1cccc(S(=O)(=O)N2CCC(n3nnc4cc(F)ccc43)CC2)c1`, in experiment [1], the cell count is 598. The inhibition is 2.7% (inactive) in experiment [1], -14.7% (inactive) in experiment [3], -0.237% (inactive) in experiment [7] and 31.4% (inactive) in experiment [8]. Further, in experiment [2], the inhibition of aggregation was 3.8% (inactive). Also, the nuclei count in experiment [2] was 90.5%; in experiment [3] it was 93.6%. Moreover, the fluorescence slope in experiment [4] is -0.4 (inactive). In experiment [5], the NADPH fluorescence slope was 2.2e-05 (inactive). In addition, the slope in experiment [6] was 0.00694 (inactive).
As for `O=C(NCC1CCCO1)c1ccc(C(=O)NCC2CCCO2)cc1` (configuration not stated), the cell count in experiment [1] came to 331. Besides, the inhibition in experiment [1] was 1.9% (inactive); in experiment [3] it was 52.3% (inactive); in experiment [7], 1.79% (inactive); in experiment [8], 4.03% (inactive). Moreover, the inhibition of aggregation in experiment [2] is -3.7% (inactive). The nuclei count in experiment [2] turned out to be 101%; in experiment [3], 94.3%. Also, the fluorescence slope in experiment [4] is -0.332 (inactive). The NADPH fluorescence slope in experiment [5] is -3.2e-05 (inactive). Besides, the slope in experiment [6] is 0.00518 (inactive).
As for `CC1CCN(c2nc3c(c(=O)n(C)c(=O)n3C)n2Cc2ccccc2)CC1`, the cell count in experiment [1] came to 666. In addition, the inhibition in experiment [1] is -3.5% (inactive); in experiment [3] it was -81.5% (inactive); in experiment [7], 12.3% (inactive); in experiment [8], 15.2% (inactive). Moreover, in experiment [2], the inhibition of aggregation was -14.9% (inactive). The nuclei count in experiment [2] was 83.4%; in experiment [3], 139%. Also, the fluorescence slope in experiment [4] is -0.39 (inactive). For the same compound, the NADPH fluorescence slope in experiment [5] was -6.1e-06 (inactive). In addition, the slope in experiment [6] was 0.00388 (inactive).

Values taken from PubChem BioAssay.
